In PubChem BioAssay (NCI):
Compounds without any hit were thinned out: in the full panel of roughly 83,000, 20% have a hit.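 Growth was measured after 48 h exposure to one concentration of compound in 96-well plates. Values under 10 count as active.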 Unmarked numbers belong to inactive results. The source made the active and inactive calls.

What follows are compounds tested on EKVX NSCLC (assay: NCI-60 one-dose screen, 48 h (100 = growth as untreated, 0 = no growth, -100 = all killed)). Details: 10 µM.
Protocol: Growth inhibition of the EKVX human Non-Small Cell Lung tumor cell line is measured as a screen for anti-cancer activity. Cells are grown in 96 well plates and exposed to the test compound for 48 hours. Compounds are tested at a single concentration, which is 10^-5 M for most compounds. The reported endpoint is percent growth (GI% or GIPRCNT), where numbers from 0 - 100% represent growth inhibition, and numbers from -100% - 0 represent cell death. For example, a value of 40 represents 60% growth inhibition. A value of 0 means no net growth occurred over the course of the experiment. A value of -40 indicates 40% of cells at the beginning of the experiment died by the end of the experiment. A value of -100 means all cells are dead at the end of the experiment.
NCI-60 Human Tumor Cell Lines Screen was performed using the standard one-dose NCI protocol, which is described in more detail at https://dtp.cancer.gov/discovery_development/nci-60/default.htm.
Compounds with GIPRCNT values below 10 were considered active. Activity score was based on GIPRCNT using the following formula: […]
Score is 0 for GIPRCNT values of 100 or above, 50 for GIPRCNT values of 0, and 100 for GIPRCNT values of -100.

Q: `C[C@H]1[C@H](OC(=O)CCC(=O)N(CCCc2cn(-c3ccc(C#N)cc3)nn2)CCNc2ccnc3cc(Cl)ccc23)O[C@@H]2OC3(C)CC[C@H]4[C@H](C)CC[C@@H]1[C@@]24OO3` was tested. Which growth did it give?
A: The growth was 53%.

Q: Which growth does the source give for `COCCOCCOCCOc1ccc(-n2cc(-c3ccc(O[C@H]4O[C@@H]5OC6(C)CC[C@H]7[C@H](C)CC[C@@H]([C@H]4C)[C@@]57OO6)cc3)nn2)cc1` here?
A: Its growth is 26.7%.

Q: `O=C(NC([Se])=NC1CCCCC1)c1ccc2c(c1)OCO2` was tested. Which growth did it give?
A: The growth was 56.8%.

Q: `CC1=C(CCC=O)C2=C(C)C3(CC3)[C@@](C)(O)C(=O)C2=C1` was tested. Which growth did it give?
A: Its growth is -81.6% (active).

Q: `COc1cc(OC)c(S(=O)(=O)N(CCCl)CCCl)cc1C(=O)/C=C/c1cc(OC)c(OC)c(OC)c1` was tested. Which growth did it give?
A: Its growth is 12.3%.

Q: How did the growth turn out when `CC(=C\C(=O)Oc1ccc2c3c1OC1C(O)CCC4(O)C(C2)N(CC2CCC2)CCC314)/C=C1\CCCc2ccccc21` (stereo not given) was run?
A: The growth was 49.7%.

Q: With `O=C(/C=C/c1ccco1)c1nc2ccccc2n1Cc1ccc(Br)cc1` as the compound, how does the growth read?
A: The growth was 17.8%.

Q: For `C=CC[Se]C(=O)c1cncc(C(=O)[Se]CC=C)c1`, which growth is on record?
A: Its growth is -97.9% (active).

Q: `C#CCCCN(CCNc1ccnc2cc(Cl)ccc12)C(=O)CCC(=O)O[C@@H]1O[C@@H]2OC3(C)CC[C@H]4[C@H](C)CC[C@@H]([C@H]1C)[C@@]24OO3` was tested. Which growth did it give?
A: The growth was 42.3%.

Q: Which growth does the source give for `COc1cc2cc(C(=O)N3C[C@@H](CCl)c4c3cc(OC(=O)N3CCN(C(=O)CCC(=O)N5CCN(C)CC5)[C@@H]5CSSC[C@@H]53)c3ccccc43)[nH]c2c(OC)c1OC` here?
A: Its growth is -84.6% (active).

Q: For `CC12OOC(C)(OO1)C2CCC(=O)NCCNc1ccnc2cc(Cl)ccc12` (stereo not given), which growth is on record?
A: The growth was 88.6%.

Q: For `CC[C@]12C=CCN3CC[C@@]4(c5ccc(OC)cc5N(C)[C@H]4[C@@](O)(C(=O)OC)[C@@H]1OC(=O)CCCC[P+](C1CCCCC1)(C1CCCCC1)C1CCCCC1)[C@@H]32`, which growth is on record?
A: Its growth is 13.2%.

Q: For `CC(C)N=C([Se])NC(=O)c1ccccc1`, which growth is on record?
A: The growth was -56.8% (active).

Q: For `COc1cc2cc(C(=O)N3C[C@@H](CCl)c4c3cc(OC(=O)N3CCN(C)[C@@H]5CSSC[C@@H]53)c3ccccc43)[nH]c2c(OC)c1OC`, which growth is on record?
A: Its growth is -56.1% (active).

Q: For `CC[C@]12C=CCN3CC[C@@]4(c5ccc(OC)cc5N(C)[C@H]4[C@@](O)(C(=O)OC)[C@@H]1OC(=O)CCC[P+](c1ccc(C)cc1)(c1ccc(C)cc1)c1ccc(C)cc1)[C@@H]32`, which growth is on record?
A: Its growth is -94.7% (active).

Q: `C=CCN=C([Se])NC(=O)c1ccc2c(c1)OCO2` was tested. Which growth did it give?
A: The growth was 73.5%.

Q: `C[C@H]1[C@H](OC(=O)CCC(=O)Nc2cnccn2)O[C@@H]2OC3(C)CC[C@H]4[C@H](C)CC[C@@H]1[C@@]24OO3` was tested. Which growth did it give?
A: Its growth is 38.4%.

Q: For `C[C@H]1[C@@H](CC(=O)N[C@@H](Cc2coc3ccccc23)B(O)O)O[C@@H]2OC3(C)CC[C@H]4[C@H](C)CC[C@@H]1[C@@]24OO3`, which growth is on record?
A: The growth was 7.62% (active).

Q: With `COC(=O)CCn1c(-c2ccc(-n3cc(-c4ccc(O[C@H]5O[C@@H]6OC7(C)CC[C@H]8[C@H](C)CC[C@@H]([C@H]5C)[C@@]68OO7)cc4)nn3)cc2)nc2ccccc21` as the compound, how does the growth read?
A: Its growth is 23.5%.

Q: For `CC[C@]12C=CCN3CC[C@@]4(c5ccc(OC)cc5N(C)[C@H]4[C@@](O)(C(=O)OC)[C@@H]1OC(=O)CCCC[P+](c1ccc(OC)cc1)(c1ccc(OC)cc1)c1ccc(OC)cc1)[C@@H]32`, which growth is on record?
A: Its growth is -59.7% (active).

Q: With `C[C@H]1[C@@H](Oc2ccc(-c3cn(-c4ccnc5cc(Cl)ccc45)nn3)cc2)O[C@@H]2OC3(C)CC[C@H]4[C@H](C)CC[C@@H]1[C@@]24OO3` as the compound, how does the growth read?
A: Its growth is 29.7%.

Q: For `O=C(/C=C/c1ccco1)c1nc2ccccc2n1Cc1ccc(F)cc1`, which growth is on record?
A: The growth was 58.9%.

Q: For `CCOC(=O)C1=C(Nc2ccccc2)C(=O)OC12C(=O)Nc1ccccc12` (stereo not given), which growth is on record?
A: Its growth is 95.2%.

Q: Which growth does the source give for `O=C(/C=C/c1ccccc1)c1nc2ccccc2n1Cc1ccc(F)cc1` here?
A: The growth was -60.5% (active).

Q: With `C[C@H]1[C@H](OC(=O)CCC(=O)N(CCCc2cn(-c3ccc([N+](=O)[O-])cc3)nn2)CCNc2ccnc3cc(Cl)ccc23)O[C@@H]2OC3(C)CC[C@H]4[C@H](C)CC[C@@H]1[C@@]24OO3` as the compound, how does the growth read?
A: Its growth is 46.8%.

Q: Which growth does the source give for `CC[C@]12C=CCN3CC[C@@]4(c5ccc(OC)cc5N(C)[C@H]4[C@@](O)(C(=O)OC)[C@@H]1OC(=O)CCC[P+](c1ccc(F)cc1)(c1ccc(F)cc1)c1ccc(F)cc1)[C@@H]32` here?
A: The growth was 58.1%.

Q: With `O=C(/C=C/c1ccc(Cl)cc1Cl)c1nc2ccccc2n1Cc1ccc(Br)cc1` as the compound, how does the growth read?
A: The growth was 61.6%.

Q: Which growth does the source give for `O=C(/C=C/c1ccc(F)cc1)c1nc2ccccc2n1Cc1ccc(F)cc1` here?
A: The growth was 13.6%.

Q: For `CC[C@]12C=CCN3CC[C@@]4(c5ccc(OC)cc5N(C)[C@H]4[C@@](O)(C(=O)OC)[C@@H]1OC(=O)CCCC[P+](c1ccc(C)cc1)(c1ccc(C)cc1)c1ccc(C)cc1)[C@@H]32`, which growth is on record?
A: The growth was -93.8% (active).

Q: Which growth does the source give for `C#CC[Se]C(=O)c1ccc2n[se]nc2c1` here?
A: The growth was 13.8%.

Q: With `O=C(NC([Se])=NC1CCCCC1)c1ccccc1` as the compound, how does the growth read?
A: Its growth is 19%.

Q: `CCOP(=O)(OCC)C(NC(C)=O)C(=O)SCCN` (stereo not given) was tested. Which growth did it give?
A: Its growth is 100%.

Q: How did the growth turn out when `COc1cc(OC)c(S(=O)(=O)N(CCCl)CCCl)cc1C(=O)/C=C/c1ccc(C)cc1` was run?
A: The growth was 89.5%.

Q: For `COc1ccc(OC)c(/C=C/C(=O)c2nc3ccccc3n2Cc2ccc(F)cc2)c1`, which growth is on record?
A: Its growth is -62.1% (active).

Q: How did the growth turn out when `C[C@H]1[C@H](OC(=O)CCC(=O)N(CCCc2cn(-c3ccc(CN4CCOCC4)cc3)nn2)CCNc2ccnc3cc(Cl)ccc23)O[C@@H]2OC3(C)CC[C@H]4[C@H](C)CC[C@@H]1[C@@]24OO3` was run?
A: Its growth is 49%.

Q: How did the growth turn out when `Cc1c2oc3c(C)ccc(C(=O)N[C@@H]4C(=O)N[C@H](C(C)C)C(=O)N5CCC[C@H]5C(=O)N(C)CC(=O)N(C)[C@@H](C(C)C)C(=O)OC4C)c3nc-2c(C(=O)N[C@@H]2C(=O)N[C@H](C(C)C)C(=O)N3CC(=O)C[C@H]3C(=O)N(C)CC(=O)N(C)[C@@H](C(C)C)C(=O)OC2C)c(N)c1=O` (stereo not given in full) was run?
A: The growth was -12.5% (active).

Q: For `O=C(/C=C/c1cccc(Br)c1)c1nc2ccccc2n1Cc1ccc(F)cc1`, which growth is on record?
A: Its growth is 20.1%.

Q: Which growth does the source give for `O=C(/C=C/c1ccc(Br)cc1)c1nc2ccccc2n1Cc1ccc(Br)cc1` here?
A: The growth was 1.19% (active).

Q: With `CC(C)N=C([Se])NC(=O)c1cccs1` as the compound, how does the growth read?
A: Its growth is 14.7%.

Q: `COC(=O)C[C@](O)(CCC(C)C)C(=O)O[C@H]1C(OC)=C[C@@]23CCCN2CCc2cc4c(cc2[C@@H]13)OCO4` was tested. Which growth did it give?
A: Its growth is -16.2% (active).
